# Results reported in article PMC4336329 (PLoS ONE, 2015).
# About 2,200 (0.71%) of roughly 310,000 compounds showed an effect of 50% or more. Effects have a minus sign here. What follows is part of a selection rich in strong results, with near analogues and random picks from the rest.
# Molecular target: human ether-à-go-go-related gene (hERG) potassium channel (human, UniProt Q12809)
# Assay: primary screen, population patch clamp on CHO cells stably expressing hERG; higher = less effect of the substance
# Sequence of human ether-à-go-go-related gene (hERG) potassium channel (Q12809 whole entry, looked up): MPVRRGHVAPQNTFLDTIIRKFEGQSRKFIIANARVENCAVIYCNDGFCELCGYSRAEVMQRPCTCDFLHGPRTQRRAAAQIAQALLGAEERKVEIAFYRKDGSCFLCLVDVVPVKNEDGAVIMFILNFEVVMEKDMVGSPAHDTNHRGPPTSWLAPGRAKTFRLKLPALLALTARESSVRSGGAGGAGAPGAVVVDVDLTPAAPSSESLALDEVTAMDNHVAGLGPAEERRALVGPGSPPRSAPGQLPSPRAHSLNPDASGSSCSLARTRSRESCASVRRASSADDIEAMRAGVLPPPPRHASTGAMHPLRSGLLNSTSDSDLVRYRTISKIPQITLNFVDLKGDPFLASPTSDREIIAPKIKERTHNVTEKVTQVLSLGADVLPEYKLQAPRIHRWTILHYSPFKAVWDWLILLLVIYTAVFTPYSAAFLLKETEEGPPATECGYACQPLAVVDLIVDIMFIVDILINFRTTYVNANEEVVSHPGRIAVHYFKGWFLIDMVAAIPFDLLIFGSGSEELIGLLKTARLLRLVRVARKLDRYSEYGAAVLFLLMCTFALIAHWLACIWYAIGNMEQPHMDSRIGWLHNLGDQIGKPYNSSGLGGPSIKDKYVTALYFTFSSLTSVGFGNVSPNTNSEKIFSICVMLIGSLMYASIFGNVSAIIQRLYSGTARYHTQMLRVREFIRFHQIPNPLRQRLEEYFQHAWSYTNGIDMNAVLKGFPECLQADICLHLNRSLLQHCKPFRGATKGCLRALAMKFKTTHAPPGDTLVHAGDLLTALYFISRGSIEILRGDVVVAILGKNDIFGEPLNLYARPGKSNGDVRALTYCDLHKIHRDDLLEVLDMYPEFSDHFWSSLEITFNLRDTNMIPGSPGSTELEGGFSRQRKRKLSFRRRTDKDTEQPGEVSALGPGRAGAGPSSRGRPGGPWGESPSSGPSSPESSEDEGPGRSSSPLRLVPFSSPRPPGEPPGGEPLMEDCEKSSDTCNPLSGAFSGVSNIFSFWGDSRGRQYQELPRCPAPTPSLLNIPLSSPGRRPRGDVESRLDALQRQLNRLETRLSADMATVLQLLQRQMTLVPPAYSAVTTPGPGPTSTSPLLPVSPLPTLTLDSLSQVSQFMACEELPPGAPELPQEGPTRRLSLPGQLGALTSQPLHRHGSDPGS
row,Structure (SMILES),"hERG current change (%, negative = inhibition) at 1uM [%]"
1,N=c1c(C(=O)NC2CCCCC2)cc2c(=O)n3ccccc3nc2n1Cc1ccc(F)cc1,-29.5
2,Cc1cc(C)c2c(CN3CCN(C/C=C/c4ccccc4)CC3)cc(=O)oc2c1,-41.5
3,CCOCCCNC(=O)c1cn(CC)c2ccc(S(=O)(=O)N(C)C3CCCCC3)cc2c1=O,11.3
4,COC(=O)c1cccc(NC(=O)c2ccc(S(=O)(=O)N3CCN(C)CC3)cc2)c1,16.5
5,Cc1ccc(OCCNC(=O)CNC(=O)c2ccc(C)c(C)c2)cc1,4.24
6,Cc1cc(-c2ccccc2)nc2cc(C(=O)N(Cc3ccccc3)Cc3ccccc3)nn12,-3.92
7,Cc1cccc(C)c1NC(=S)NCc1ccncc1,16
8,COc1cc(CN2CCN(c3cccc(C)c3C)CC2)cc(Br)c1O,1.25
9,CCOC(=O)CC1C(=O)NCCN1S(=O)(=O)c1ccc(Br)cc1 (stereo not drawn),6.26
10,Cc1cccc2cc(CN(Cc3cccs3)Cc3nnnn3Cc3ccccc3)c(=O)[nH]c12,-3.15
11,COc1ccc(NC(=O)Nc2cccc(OC)c2)cc1,-2.63
12,O=C(c1ccco1)N1CCN(Cc2nnc(-c3ccccc3)o2)CC1,-6.25
13,COc1ccc(NC(=O)c2ccc(S(=O)(=O)N3CCCC3)cc2)cc1OC,-102
14,Cc1cccn2c(=O)c3cc(C(=O)NCCN4CCOCC4)c(=N)n(CCc4ccccc4)c3nc12,-71.8
15,CCN(C(=O)c1cc2c(=O)n3cccc(C)c3nc2n1CCCOC)C1CCCCC1,4.12
16,COc1ccc2c(c1OC)CN(C)CCc1cc3c(cc1C(O)C2)OCO3 (stereo not drawn),-0.22
17,C=CCn1c(SCC(=O)N(CC)C2CCS(=O)(=O)C2)nc2ccccc2c1=O (stereo not drawn),-81.6
18,COc1ccccc1Nc1nc(N)nc(CN2CCC(Cc3ccccc3)CC2)n1,-95.7
19,CCCCNC(=O)CN(c1ccc(Cl)c(Cl)c1)S(C)(=O)=O,7.06
20,Cc1cc(OCC(=O)Nc2ccc3oc(-c4ccncc4)nc3c2)ccc1Cl,9.6
21,O=C(c1cccs1)N1CCN(c2nc3ccccc3s2)CC1,7.28
22,O=C(Nc1ccccc1)N1CCn2c(nc3ccccc32)C1,-6.18
23,Cc1ccc(CN2CCC(c3cc(-c4ccc(Cl)cc4)n[nH]3)CC2)cc1,-78.1

row,Structure (SMILES),"hERG current change (%, negative = inhibition) at 1uM [%]"
1,O=[N+]([O-])c1ccccc1/C=C\C=N\N1CCN(c2ccccc2)CC1,-7.95
2,O=C(Nc1ccc(S(=O)(=O)NC2CCCCC2)cc1)c1ccc(Br)o1,1.61
3,COc1cc2ccccc2cc1C(=O)N1CC(C)CC(C)C1 (stereo not drawn),-3.89
4,O=C(O)C(=O)O.O=C(c1ccccc1)N1CCN(Cc2ccccc2)CC1,2.81
5,Nc1ccccc1C(=O)N=Nc1[nH]c(N)c2ccccc12,21
6,CCc1ccccc1OCCCN1CCCC1.O=C(O)C(=O)O,3.26
7,CN(C)S(=O)(=O)c1cc(NC(=O)CNCCN2CCOCC2)ccc1Cl.O=C(O)C(=O)O,7.62
8,O=C(NCCCn1ccnc1)/C(=C\c1ccc(Br)cc1)NC(=O)c1ccccc1F,-81.5
9,Cc1cccc(NS(=O)(=O)c2cccs2)c1,10.7
10,Cn1cnc([N+](=O)[O-])c1Cl,11
11,Cc1ccc(CN2CCN(Cc3nc4ccccc4nc3C)CC2CCO)cc1 (stereo not drawn),-65.3
12,Cc1ccc(C(=O)NCCN2C3=NC[C@H](C)N3C[C@H]2Cc2ccc(O)cc2)cc1Br,9.94
13,COc1ccc(-n2cnnc2SCC(=O)Nc2nc(C)c(Cl)cc2Cl)cc1,-8.71
14,CCOC(=O)C1(CCCc2ccccc2)CCN(Cc2cnc(C)s2)CC1,-44.7
15,Cc1ccc(C(=O)N/C(=C\c2ccc(-c3ccccc3[N+](=O)[O-])o2)C(=O)NCCCN2CCOCC2)cc1,-11.2
16,CCn1ccnc1CN1CCC(n2nccc2NC(=O)c2ccccc2OC)CC1,-64.9
17,CC(=O)Nc1ccc(-c2nnc(SCc3ccccc3C#N)n2C)cc1,-5.5
18,O=C1NN(c2ccc(Cl)c(Cl)c2)C(=O)/C1=C/c1ccc(-c2ccccc2C(=O)O)o1,13
19,O=C(O)C(Oc1ccc2c(-c3ccccc3)cc(=O)oc2c1)c1ccccc1 (stereo not drawn),9.07
20,O=C(C1CCCN1S(=O)(=O)c1cccc2nsnc12)N1CCN(c2ccc(F)cc2)CC1 (stereo not drawn),-54.1
21,COc1ccc(CCNC(=O)c2cc3c(=O)n4ccccc4nc3n(C3CCCCC3)c2=N)cc1,-67.6
22,O=C(C[n+]1ccc(C(=O)N/N=C/c2ccc(O)cc2)cc1)c1ccccc1.[Br-],4.63
